# High-throughput results: PubChem, SRMLSC
# Abs 340nm = compounds absorbing at 340 nm | compound absorbance at 340 nm, fold over control | fold change at 10 µM | 65,000 tested, under 10 active | AID 708;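 active = at 10 µM dose, initial 340 nm absorbance at least 2 fold that of control wells; inactive = change under 2 fold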;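 note: initial absorbance extrapolated from kinetic A340 decline of NADH oxidation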
# Autofluor 339 = intrinsic fluorescence of library compounds, ex339/em460 – biochemical, MLSMR library, data from DPM-DC assay, artefact control, profiling panel; fluorescence fold increase at 10 µM; compound autofluorescence, ex339/em460 nm, NADH buffer; stronger effect = higher value; 1 = no-compound wells, NADH background; 5.5% of 65,000 active;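 active = at 10 µM, mean starting fluorescence two-fold or more over control wells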;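 note: signal is the first read of a kinetic run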
# NADH coupling = inhibition of NAD/NADH coupling enzymes, library profiling; coupled PK/LDH NADH assays, four targets; IC50, µM (doses to about 10 µM), without a hit: at the top dose inhibition; 0.02% of 65,000 active; AID 774;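 active = single-dose screening hits from any of four coupled enzyme assays that gave an IC50 when retested across doses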;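 note: the DPM-DC format reads NADH fluorescence rather than 340 nm absorbance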
# Spn DPM-DC inh = S. pneumoniae DPM-DC inhibition; purified DPM-DC, PK/LDH coupled NADH fluorescence; calls only at 10 µM; 0.49% of 65,000 active;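 active = the 320 compounds with the highest percent inhibition in the single-dose primary screen, excluding strongly autofluorescent ones, cut at about 32% in these data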;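 note: kinetic rate of NADH fluorescence loss reporting ADP formed by the decarboxylase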
# MK inhibit = inhibitors of Streptococcus pneumoniae mevalonate kinase; purified MK, PK/LDH-coupled NADH absorbance 340 nm; inhibition, % at 10 µM; 0.48% of 65,000 active; AID 555;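 active = ranked among the strongest by inhibition in the single 10 µM screen, a fixed top-ranked set picked for dose follow-up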
# PMK inhibit = S. pneumoniae PMK inhibition; 0.49% of 65,000 active; AID 539; inhibition, % at 10 µM; purified PMK, PK/LDH-coupled NADH absorbance 340 nm;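 active = top-ranked compounds by inhibition in the single 10 µM screen, taking a fixed number of the strongest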;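 note: 0% = full reaction with DMSO carrier and 100% = background rate without enzyme reaction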
# An asterisk follows results filed as active; i = inactive; x = not tested or not shown; + = active, no number. Only some compounds are listed: those with a hit (about 6.8% of all), similar ones and a draw of the others.
SMILES,Abs 340nm,Autofluor 339,NADH coupling,Spn DPM-DC inh,MK inhibit,PMK inhibit
CCOCCCNC(=O)c1cc2c(-c3ccc(Cl)cc3)nn(C)c2s1,1.06,2.15*,8.0%,x,8.0,7.0
Cc1ccc2[nH]c(-c3cccc(N)c3)cc2c1,1.04,3.82*,9.0%,x,7.0,10.0
CCN(C(=O)c1cc2cccc(OC)c2oc1=O)c1ccccc1,1.09,1.18,6.0%,i,9.0,3.0
O=C(c1c[nH]c2ccc(S(=O)(=O)N3CCOCC3)cc2c1=O)N1CCCC1,1.09,4.19*,3.0%,x,4.0,1.0
c1ccc(-c2oc3ncnc(NCCN4CCOCC4)c3c2-c2ccccc2)cc1,1.02,2.01*,5.0%,i,2.0,4.0
Clc1cccc(-c2nnc3sc(-c4ccc5c(c4)OCO5)nn23)c1,1.05,1.25,1.0%,i,0.0,3.0
COCCCn1cnc2oc3nc4ccccc4nc3c2c1=O,1.14,3.2*,5.0%,i,0.0,3.0
Cn1c(C(=O)N2CCN(C(=O)c3ccco3)CC2)cc2c(=O)n3ccccc3nc21,1.04,3.44*,3.0%,x,2.0,3.0
CC(=O)Nc1cccc(NC(=O)c2c(-c3ccccc3Cl)noc2C)c1,1.04,1.03,4.0%,i,7.0,4.0
Cc1cc(N2CCC(C)CC2)n2ncc(-c3ccccc3)c2n1,1.03,3.02*,10.0%,i,9.0,13.0
CCCCCCNS(=O)(=O)c1nc2nc(C)cc(C)n2n1,1.04,1.03,1.0%,i,4.0,0.0
CCCc1cc(N2CCN(c3ccccn3)CC2)n2nc(C)c(-c3ccccc3)c2n1,1,2.84*,6.0%,i,9.0,0.0
NC(=O)CCc1c[nH]c2ccccc12,1.03,1.18,4.0%,i,6.0,5.0
COCCCn1c(=N)c(C(=O)NCc2ccc3c(c2)OCO3)cc2c(=O)n3cccc(C)c3nc21,1.04,1.67,7.0%,i,7.0,13.0
CN(Cc1cccs1)C(=O)COc1ccc(-c2nnco2)cc1,1.01,1.11,5.0%,i,9.0,5.0
CCC(C)NC(=O)CSC1=Nc2ccccc2C2=NC(CC(=O)NCc3ccccc3)C(=O)N12 (centres undefined),1,2.1*,6.0%,i,11.0,14.0
COC(=O)[C@H]1CCCN1C(=O)Nc1cccc(Oc2c(F)c(F)c(F)c(F)c2F)c1,1.03,1.11,7.0%,i,18.0,3.0
CCOc1ccc(-c2nc(C#N)c(NCc3ccc4c(c3)OCO4)o2)cc1,1,1.79,5.0%,i,12.0,5.0
Clc1ccc(-c2nc3nc4ccccc4nc3n2Cc2ccco2)cc1,1.13,1.87,0.0%,i,1.0,0.0
Cn1c2ccccc2c(=O)n2c(=O)c3ccccc3cc12,1.06,2.38*,10.0%,i,7.0,12.0
O=C(COC(=O)C1COc2ccccc2O1)Nc1ccc2c(c1)CCC2 (centres undefined),1.04,0.98,9.0%,i,8.0,16.0
Cn1c2ccc(F)cc2c2ncn(CCN3CCOCC3)c(=O)c21,1,1.71,6.0%,i,9.0,12.0
O=C(CCCN1C(=O)CSc2ncccc21)N1CCN(Cc2ccccc2)CC1,1.01,1.08,5.0%,i,4.0,10.0
COc1cccc(OC)c1C(=O)N1CCN(Cc2ccccc2C(F)(F)F)CC1,1.03,1.11,8.0%,i,23.0,2.0
COc1cc(-c2noc(-c3cccs3)n2)cc(OC)c1OC,1,1.11,6.0%,i,5.0,11.0
SMILES,Abs 340nm,Autofluor 339,NADH coupling,Spn DPM-DC inh,MK inhibit,PMK inhibit
O=c1[nH]c(-c2ccccc2O)nc2c1CCCC2,1.11,3.33*,7.0%,i,3.0,0.0
Cn1c(=O)c2c(-c3ccncc3)c3c(nc2n(C)c1=O)-c1ccccc1C3=O,1.02,0.98,3.0%,i,7.0,13.0
Clc1cc(Br)ccc1OCCOCCN1CCOCC1,1.02,1.11,15.0%,i,44.0*,1.0
CN1CCN(c2ncnc3c2[nH]c2ccc(F)cc23)CC1,1.11,2.32*,4.0%,x,8.0,0.0
COc1cccc(N2CCN(Cc3cccnc3)CC2)c1,1.09,1.02,6.0%,i,51.0*,0.0
O=c1c(O)c(-c2ccc3c(c2)OCO3)oc2ccccc12,1.07,3.03*,14.0%,i,1.0,13.0
O=S(=O)(c1ccccc1Cl)N1CCC(O)(c2ccc3c(c2)OCO3)CC1,1,1.12,2.0%,i,3.0,4.0
CC(=O)c1cc2c(cc1NC(=O)Nc1cccc(Cl)c1)OCCO2,1.04,2.58*,6.0%,i,6.0,0.0
COc1cc(NC(=O)c2nccnc2C(=O)O)cc(OC)c1,1,1.01,2.0%,i,1.0,0.0
COCCn1c(=N)c(C(=O)NCCc2ccc(OC)cc2)cc2c(=O)n3cccc(C)c3nc21,1.05,2.69*,10.0%,i,9.0,8.0
O=c1c2cc(N3CCOCC3)ccc2[nH]c(=S)n1Cc1ccccn1,1.08,3.54*,17.0%,+,4.0,14.0
CCOC(=O)COc1ccc2nsnc2c1Cl,1.03,2.92*,16.0%,+,6.0,9.0
COC(=O)CN(c1ccccn1)S(=O)(=O)c1ccccc1,1.03,3.14*,10.0%,i,2.0,6.0
COc1ccccc1CNC(=O)C1CCCN1S(=O)(=O)c1cccc2cccnc12 (centres undefined),1.06,1.11,2.0%,i,6.0,0.0
O=C(NCC(c1cccs1)N1CCOCC1)c1ccc(Cl)s1 (centres undefined),0.98,1.08,6.0%,i,9.0,10.0
CCOc1cc(C(=O)N(C)c2ccccc2)cc(OCC)c1OCC,1.06,1.02,2.0%,i,5.0,0.0
C=CCn1c(SCC2=C(C(=O)OCC)C(C)NC(=O)N2)nnc1C1CCCCC1 (centres undefined),0.99,1.01,3.0%,i,0.0,12.0
COC(=O)C1=CNC=C(C(=O)OC)C1c1cccc(OC)c1,1.1,3.89*,8.0%,x,6.0,10.0
CCCCC(=O)Nc1cccc(-c2nc3ncccc3o2)c1,1.04,2.27*,17.0%,i,11.0,14.0
COc1ccc(-c2nnc(-c3cccs3)o2)cc1OC,1.04,2.47*,3.0%,x,10.0,0.0
COc1ccc(-c2ccc(-c3noc(-c4ccccc4OC)n3)c(OC)n2)cc1,1.06,2.95*,1.0%,x,7.0,4.0
COc1ccc(CN2CCN(C(=O)c3ccco3)CC2)cc1OCc1ccccc1,1.06,1.12,20.0%,i,52.0*,7.0
CC(c1ccccc1)n1cc(C(=O)NCc2ccncc2)nn1 (centres undefined),1.01,1.06,9.0%,i,18.0,8.0
O=C1COc2ccc(OCc3ccc(F)cc3)cc21,0.98,1.11,8.0%,i,12.0,11.0
